# Measurements reported in PubChem BioAssay (Tox21).
# Where “and” joins values, the source holds several entries; their conditions need not be identical. Equal entries are not always repeated. Inconclusive results are not listed. Entries that show only a call come without a potency. Where a structure was tested more than once in an assay, its records may differ in their call. Calls of active or inactive are those of the source. Unless noted, calls follow the shape of the dose curve; as a rule, active = well fitted curve in the direction sought with a large enough effect in the repeat runs; inconclusive = weak or mixed curves; inactive = no such curve, though single readings can be large; an effect the other way counts as inactive or inconclusive.
# Columns and labels:
# [1] = qHTS assay to identify small molecule agonists of the vitamin D receptor (VDR) signaling pathway - cell viability counter screen (AID 743224); also: nearly all actives have a fitted effect of over 50% in size; also: potency is read from the fitted curve at half-maximal effect; as to activity change, negative = cytotoxicity: series mostly up to about 63 µM
# How it was run: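 Luminescence from CellTiter-Glo, read after 30 min at room temperature, reports viability of VDR-bla cells treated with compounds for 16 h at 37C in the wells used for the beta-lactamase FRET read.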
# [2] = qHTS assay to identify small molecule antagonists of the vitamin D receptor (VDR) signaling pathway - cell viability counter screen (AID 743225); also: nearly all actives have a fitted effect of over 50% in size; also: potency is read from the fitted curve at half-maximal effect
# How it was run: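 Viability counter screen run in the same wells as the beta-lactamase reporter assay: HEK 293T VDR-UAS-bla cells, 16 h compound exposure at 37C with 3 nM (final) 1-alpha,25-dihydroxyvitamin D3. CellTiter-Glo luminescence, 30 min, room temperature.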
# [3] = qHTS assay to identify small molecule agonists of the NFkB signaling pathway - cell viability counter screen (AID 1159515; calls by dose curve; also: nearly all actives have a fitted effect of over 55% in size; also: potency is read from the fitted curve at half-maximal effect)
# How it was run: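 Luminescence from CellTiter-Glo (30 min, room temperature) gives viability, measured in the same wells as the beta-lactamase reporter read. Cells were NFkB-bla ME-180, 2,000 per well, treated 5 hr with compounds.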
# [4] = qHTS assay to identify small molecule antagonists of the retinoid-related orphan receptor gamma (ROR-gamma) signaling pathway - cell viability counter screen (AID 1159520); also: nearly all actives have a fitted effect of over 50% in size; also: potency is read from the fitted curve at half-maximal effect
# How it was run: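 Tet-on ROR gamma CHO cells (1,000/well) were plated 4 hr, given compounds in DMSO for 2 hr at 37 C, then induced with 1 uM final doxycycline for 16 hr. Viability was read as ATP by CellTiter-Glo luminescence after 30 min.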
# [5] = target: Nuclear receptor ROR-gamma (Homo sapiens) (UniProt P51449); experiment: qHTS assay to identify small molecule antagonists of the retinoid-related orphan receptor gamma (ROR-gamma) signaling pathway (AID 1159521; also: nearly all actives have a fitted effect of over 50% in size; also: potency is read from the fitted curve at half-maximal effect;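 as to activity change, negative = inhibition: CHO cells with doxycycline inducible ROR-gamma driving an RORE luciferase reporter; top concentration of the series differs between compounds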)
# How it was run: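 Luminescence readout (ONE-Glo, 30 min RT) after 16 h doxycycline induction; loss of signal scored as antagonism. CHO cells with TET-inducible RORγ and RORE-LUC reporter; compounds added 2 h before 1 uM final doxycycline.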
# [6] = qHTS assay to identify small molecule agonists of the AP-1 signaling pathway - cell viability counter screen (AID 1159525; calls by dose curve; also: nearly all actives have a fitted effect of over 55% in size; also: potency is read from the fitted curve at half-maximal effect)
# How it was run: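 ME-180 AP-1-bla, 2500 cells/well, Opti-MEM + 0.5% dialyzed FBS; overnight 37 °C; cpd 15-pt titration, 5 h 37 °C; CellTiter-Glo 30 min RT; luminescence read; normalised to TOAB and DMSO controls.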
# [7] = qHTS assay to identify small molecule agonists of the AP-1 signaling pathway (AID 1159526; calls by dose curve)
# [8] = target: Retinoic acid receptor RXR-alpha (Homo sapiens) (UniProt P19793); experiment: qHTS assay to identify small molecule agonists of the RXR signaling pathway (AID 1159527; calls by dose curve; also: nearly all actives have a fitted effect of over 35% in size)
# Chain of Retinoic acid receptor RXR-alpha (Homo sapiens) (P19793 whole entry, looked up): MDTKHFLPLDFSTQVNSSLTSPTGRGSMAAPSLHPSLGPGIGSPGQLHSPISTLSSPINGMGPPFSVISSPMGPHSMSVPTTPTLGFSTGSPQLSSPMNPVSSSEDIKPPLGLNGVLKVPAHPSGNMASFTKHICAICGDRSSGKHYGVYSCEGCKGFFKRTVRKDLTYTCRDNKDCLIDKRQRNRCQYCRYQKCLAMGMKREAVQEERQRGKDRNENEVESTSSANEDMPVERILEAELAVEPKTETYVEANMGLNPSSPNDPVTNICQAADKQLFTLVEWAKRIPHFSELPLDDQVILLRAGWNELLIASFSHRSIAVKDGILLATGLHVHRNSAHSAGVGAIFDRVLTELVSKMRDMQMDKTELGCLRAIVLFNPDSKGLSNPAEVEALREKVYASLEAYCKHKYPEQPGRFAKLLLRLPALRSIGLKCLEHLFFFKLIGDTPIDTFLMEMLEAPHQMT
# How it was run: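 Agonist mode; 9-cis retinoic acid positive control. HEK 293T UAS-bla reporter cells, 2% charcoal-stripped FBS, 16 hr compound exposure at 37 C/5% CO2. LiveBLAzer B/G FRET substrate 2 hr RT; ex 405, em 460/530 nm.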
# [9] = qHTS assay to identify small molecule agonists of the RXR signaling pathway - cell viability counter screen (AID 1159529); also: nearly all actives have a fitted effect of over 50% in size; also: potency is read from the fitted curve at half-maximal effect; as to activity change, negative = cytotoxicity: series mostly up to about 77 µM
# How it was run: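 Luminescence from CellTiter-Glo (30 min, RT) measured viability in the same wells as the beta-lactamase reporter readout. Cells: GeneBLAzer RXR-alpha HEK 293T, 2% charcoal-stripped FBS. Compound exposure 16 hr, 37 C.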
# [10] = qHTS assay to identify small molecule antagonists of the retinoid acid receptor (RAR) signaling pathway - cell viability counter screen (AID 1159551); also: nearly all actives have a fitted effect of over 35% in size; also: potency is read from the fitted curve at half-maximal effect
# How it was run: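 Luminescent ATP quantitation (CellTiter-Glo) gave cell viability in C3RL4 cells exposed to test chemicals for 6 h at 37 C alongside 1 uM final retinol.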
# [11] = qHTS assay to identify small molecule antagonists of the retinoic acid receptor (RAR) signaling pathway (AID 1159552; also: nearly all actives have a fitted effect of over 50% in size; also: potency is read from the fitted curve at half-maximal effect)
# How it was run: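 Luminescence from a RARE luciferase reporter in C3RL4 cells served as read-out. Cells received compounds together with 1 uM final retinol and incubated 6 hr at 37 C before detection reagent was added for 30 min at room temperature.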
# [12] = qHTS assay to identify small molecule agonists of the retinoic acid receptor (RAR) signaling pathway (AID 1159553); also: potency is read from the fitted curve at half-maximal effect
# How it was run: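 Luminescence from a RARE-driven luciferase reporter in C3RL4 cells served as the read-out, measured after 30 min with detection reagent at room temperature. Compounds in DMSO were applied for 6 hr at 37 C following overnight seeding.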
# [13] = qHTS assay to identify small molecule agonists of the endoplasmic reticulum stress response signaling pathway - cell viability counter screen (AID 1159517; calls by dose curve; also: nearly all actives have a fitted effect of over 50% in size; also: potency is read from the fitted curve at half-maximal effect;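 as to activity change, negative = cytotoxicity: HeLa cells carrying an ER stress response element beta-lactamase reporter; series mostly up to about 61 µM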)
# How it was run: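 CellTiter-Glo was added to wells already read for beta-lactamase FRET, and luminescence was recorded 30 min later. Cells: ESRE-bla HeLa, 1,500 per well, compound exposure 5 hr at 37 C.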
# [14] = qHTS assay to identify small molecule antagonists of the estrogen related receptor signaling pathway with the pleiotropic PPARgamma coactivator (PGC) cell viability counter screen (AID 1224822;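 also: potency is read from the fitted curve at half-maximal effect; viability read after 17.5 h compound exposure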)
# How it was run: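 Cells: PGC/ERR, 2,000/well, 1536-well format. Pre-incubation 6 h, 37 C/5% CO2. Compound exposure 17.5 h, 37 C. Detection: CellTiter-Fluor, 30 min, fluorescence.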
# [15] = qHTS assay to identify small molecule agonists of the endoplasmic reticulum stress response signaling pathway (AID 1159516; active = well fitted activation curve with a large enough effect in the signal ratio in the repeat runs, not every such curve was filed as active; the % refers to the signal ratio)
# How it was run: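 Read-out is beta-lactamase cleavage of a FRET substrate (405 nm excitation; 460 and 530 nm emissions) in ESRE-bla HeLa cells after a 5 hr compound exposure at 37 C. Substrate incubation ran 2 hr at room temperature.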
structure (smiles),measurement,setting,value
CC(NN)c1ccccc1 (stereo unspecified),Potency,[1],inactive
same,Potency,[2],inactive
same,Potency,[3],inactive
same,"activity, negative = cytotoxicity",[4],0.565% [at 19 µM] (inactive)
same,"activity change, negative = inhibition",[5],-0.108% [at 19 µM] (inactive)
same,"viability change, negative = cytotoxic",[6],4.35% [at 15.8 µM] (inactive)
same,activation,[7],-4.49% [at 15.8 µM] (inactive)
same,activation,[8],-0.0243% [at 15.8 µM] (inactive)
same,"activity change, negative = cytotoxicity",[9],-0.339% [at 15.8 µM] (inactive)
same,"activity change, negative = cytotoxicity",[10],1.08% [at 19 µM] (inactive)
same,"activity, negative = inhibition",[11],37.3% [at 19 µM] (inactive)
same,Potency,[12],inactive
CCCCCCCCCCCCCCCCCC[N+](C)(C)Cc1ccccc1,Potency,[2],7.84 µM (active)
same,Potency,[3],22.1 µM (active)
same,Potency,[4],27.6 µM (active)
same,Potency,[5],15.5 µM (active)
same,Potency,[6],39.3 µM (active)
same,Potency,[9],4.95 µM (active)
same,Potency,[10],61.7 µM (active)
CC1=C(C(=O)OC(C)C)C(c2cccc([N+](=O)[O-])c2)C(C(=O)OC2CN(C(c3ccccc3)c3ccccc3)C2)=C(N)N1 (stereo unspecified),Potency,[2],16.9 µM (active)
same,Potency,[3],10.7 µM (active)
same,Potency,[4],26.6 µM (active)
same,Potency,[5],21.1 µM (active)
same,Potency,[6],15.1 µM (active)
same,Potency,[9],13.4 µM (active)
same,Potency,[11],23.7 µM (active)
Nc1ccccc1O,Potency,[1],inactive
same,Potency,[2],inactive
same,Potency,[3],38.4 µM (active)
same,Potency,[4],inactive
same,Potency,[5],inactive
same,Potency,[6],15.3 µM (active)
same,Potency,[8],inactive
same,Potency,[9],inactive
same,Potency,[10],inactive
CCN(CC)CCNC(=O)c1c(C)[nH]c(/C=C2\C(=O)Nc3ccc(F)cc32)c1C,Potency,[3],inactive
same,Potency,[13],7.56 µM (active)
same,Potency,[6],inactive
same,Potency,[7],inactive
same,Potency,[9],7.56 µM (active)
same,Potency,[10],33.5 µM (active)
same,Potency,[11],26.6 µM (active)
same,Potency,[14],8.74 µM (active)
C[C@@H]1C[C@H]2[C@@H]3CCC4=CC(=O)C=C[C@]4(C)[C@@]3(Cl)[C@@H](O)C[C@]2(C)[C@@]1(OC(=O)c1ccco1)C(=O)CCl,Potency,[3],inactive
same,Potency,[13],inactive
same,Potency,[5],11.9 µM (active)
same,Potency,[7],inactive
same,Potency,[10],inactive
CCCCCCCCOC(=O)c1ccc(O)cc1,Potency,[1],21.8 µM (active) and 49 µM (active)
same,Potency,[2],49 µM (active)
same,Potency,[3],inactive
same,Potency,[13],54.9 µM (active)
same,Potency,[6],54.8 µM (active)
same,Potency,[8],inactive
same,Potency,[9],43.5 µM (active) and inactive
same,Potency,[10],inactive
Oc1ccc(N=Nc2ccccc2)cc1,Potency,[3],inactive
same,Potency,[13],inactive
same,Potency,[5],inactive
same,Potency,[6],inactive
same,Potency,[10],inactive
same,Potency,[12],2.47 µM (active)
CC[C@@]1(O)C(=O)OCc2c1cc1n(c2=O)Cc2c-1nc1ccccc1c2/C=N/OC(C)(C)C,Potency,[3],inactive
same,Potency,[4],0.944 µM (active)
same,Potency,[5],15 µM (active)
same,Potency,[6],inactive
same,Potency,[9],0.848 µM (active)
same,Potency,[10],inactive
same,Potency,[11],0.119 µM (active)
CCC(Cl)C(Cl)C(Cl)CC(Cl)C(Cl)C(C)Cl (stereo unspecified),Potency,[1],38.9 µM (active)
same,Potency,[3],inactive
same,Potency,[13],inactive
same,Potency,[6],inactive
same,Potency,[7],inactive
same,Potency,[11],inactive
same,Potency,[12],inactive
COC(=O)c1cc(Cl)ccc1OC,Potency,[1],inactive
same,Potency,[2],inactive
same,Potency,[3],inactive
same,Potency,[4],inactive
same,Potency,[5],inactive
same,Potency,[6],inactive
same,Potency,[7],inactive
same,Potency,[8],inactive
same,Potency,[9],inactive
CC(C)(C)C1CCC(CC2=C(O)c3ccccc3C(=O)C2=O)CC1 (stereo unspecified),Potency,[3],inactive
same,Potency,[13],inactive
same,Potency,[6],inactive
same,Potency,[9],inactive
Oc1c(Cl)cc(Cl)c2cccnc12,Potency,[3],0.477 µM (active)
same,Potency,[13],inactive
same,Potency,[5],11.9 µM (active)
same,Potency,[9],0.952 µM (active)
same,Potency,[10],inactive
same,Potency,[11],inactive
O=C1c2c(O)ccc(Nc3ccc(CCO)cc3)c2C(=O)c2c([N+](=O)[O-])ccc(O)c21,Potency,[1],inactive
same,Potency,[2],inactive
same,Potency,[3],inactive
same,Potency,[13],inactive
same,Potency,[5],inactive
same,Potency,[11],inactive
CCCCCCCCCCCC(=O)NCCCN(C)C,Potency,[1],21.9 µM (active)
same,Potency,[2],38.9 µM (active)
same,Potency,[3],54.9 µM (active)
same,Potency,[13],49 µM (active)
same,Potency,[5],30.6 µM (active)
same,Potency,[9],15.5 µM (active)
same,Potency,[11],54.5 µM (active)
CCC(N)(CO)CO,Potency,[1],inactive
same,Potency,[2],inactive
same,outcome,[15],inactive
same,Potency,[13],inactive
same,Potency,[4],inactive
same,Potency,[5],inactive
same,Potency,[6],inactive
same,Potency,[7],inactive
same,Potency,[8],inactive
same,Potency,[9],inactive
same,Potency,[10],inactive
C[C@H]1[C@H]2CC[C@H]3[C@@H]4CC=C5C[C@@H](N(C)C)CC[C@]5(C)[C@H]4CC[C@]23CN1C,Potency,[1],inactive
same,Potency,[2],inactive
same,outcome,[15],inactive
same,Potency,[13],inactive
same,Potency,[4],inactive
same,Potency,[5],inactive
same,Potency,[6],inactive
same,Potency,[7],inactive
same,Potency,[8],inactive
same,Potency,[9],inactive
same,Potency,[10],inactive
same,Potency,[11],inactive
NC(=O)C1(N2CCCCC2)CCN(CCCN2c3ccccc3CCc3ccc(Cl)cc32)CC1,Potency,[1],29.8 µM (active)
same,Potency,[2],21.3 µM (active)
same,Potency,[3],26.8 µM (active)
same,Potency,[6],26.8 µM (active)
same,Potency,[9],21.3 µM (active)
COc1ccc(CN2CCN(C(c3ccc(F)cc3)c3ccc(F)cc3)CC2)c(OC)c1OC,Potency,[1],29.8 µM (active)
same,Potency,[2],16.9 µM (active)
same,Potency,[3],15.1 µM (active)
same,Potency,[5],23.7 µM (active)
same,Potency,[9],13.4 µM (active)
same,Potency,[10],inactive
CCCCC(CC)COP(=O)(O)OCC(CC)CCCC (stereo unspecified),Potency,[1],55 µM (active)
same,Potency,[2],inactive
same,outcome,[15],inactive
same,Potency,[13],55 µM (active) and 49 µM (active)
same,Potency,[4],inactive
same,Potency,[5],54.6 µM (active) and 48.6 µM (active)
same,Potency,[9],inactive
same,Potency,[11],inactive and 48.6 µM (active)
CNC(=O)c1ccccc1,Potency,[1],inactive
same,Potency,[2],inactive
same,outcome,[15],inactive
same,Potency,[13],inactive
same,Potency,[4],inactive
same,Potency,[5],inactive
same,Potency,[6],inactive
same,Potency,[7],inactive
same,Potency,[8],inactive
same,Potency,[9],inactive
same,Potency,[10],inactive
O=C(O)c1ccc(Cl)c(Cl)c1,Potency,[2],inactive
same,outcome,[15],inactive
same,Potency,[13],inactive
same,Potency,[4],inactive
same,Potency,[5],inactive
same,Potency,[6],inactive
same,Potency,[7],inactive
same,Potency,[8],inactive
same,Potency,[9],inactive
same,Potency,[10],inactive
